Source: PubChem
IL-1B inflam inh = blocks inflammasome-driven IL-1 beta release; activity change, % at 57.5 µM; hit rate 4.7% among 360,000; THP-1 LPS/ATP IL-1B secretion, AlphaLISA, 16 h; active compounds read low; in the data active = activity change below about -50%; inconclusive = mostly about -30% to -49%
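THP-1 cells pretreated 1 hr with compounds (up to 57.5 uM final), then stimulated with LPS (250 ng/mL final) plus ATP (1.25 mM final); secreted IL-1B measured by AlphaLISA after 16 hr, decreased signal indicating inhibition.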
TDP1 cell CPT = DT40-hTDP1 cell growth loss with CPT. chicken DT40 Tdp1-/-;hTDP1 cells + 20 nM CPT, ATP luminescence, 48 h. Potency, µM (titrated, usually from 46.2 µM), for the others: at the top dose activity change, negative = growth inhibition, hits mostly inhibitors. hit rate 12% among 420,000; note: potency is the fitted concentration of half-maximal effect; nearly all actives have a fitted effect of over 55% in size
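Chicken DT40 Tdp1-/- cells stably complemented with human TDP1 were seeded at 400 cells/well in medium containing 20 nM camptothecin, exposed to pin-transferred compounds, and grown at 37 °C for at least 48 hr. Viability was read as ATP luminescence.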
RORgamma inh = blocks mouse ROR gamma transcriptional activity. hit rate 5.4% among 310,000. P51450. Drosophila S2 Gal4-RORgamma UAS-luciferase reporter, 20 h. Potency, µM (top dose mostly 53.6 µM), for the others: at the top dose activity change, negative = inhibition, most hits filed as inhibitors; note: potency is the fitted concentration of half-maximal effect; nearly all actives have a fitted effect of over 60% in size
Target sequence (P51450 whole entry, looked up, the tested form may be a part): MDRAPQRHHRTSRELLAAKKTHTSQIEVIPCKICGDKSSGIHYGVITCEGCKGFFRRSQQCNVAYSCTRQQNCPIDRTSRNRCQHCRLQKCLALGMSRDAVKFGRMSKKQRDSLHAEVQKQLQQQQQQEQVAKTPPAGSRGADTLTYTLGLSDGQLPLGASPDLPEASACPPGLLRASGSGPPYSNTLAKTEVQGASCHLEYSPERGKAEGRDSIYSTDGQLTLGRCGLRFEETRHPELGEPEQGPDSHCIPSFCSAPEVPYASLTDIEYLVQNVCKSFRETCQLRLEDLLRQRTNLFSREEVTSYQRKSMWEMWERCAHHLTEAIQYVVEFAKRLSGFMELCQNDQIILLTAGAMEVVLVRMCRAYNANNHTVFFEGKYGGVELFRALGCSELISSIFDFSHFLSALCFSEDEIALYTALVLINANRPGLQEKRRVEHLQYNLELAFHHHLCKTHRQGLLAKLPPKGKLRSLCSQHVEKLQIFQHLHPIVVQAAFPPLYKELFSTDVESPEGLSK
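Stable Schneider cell line, Gal4 DNA-binding domain fused to ROR gamma, UAS-luciferase. Cmpd 1 hr RT → CuSO4 700 uM final → 20 hr RT → luciferase reagent 10 min → luminescence.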
ELG1 repair inh = blocks ELG1-dependent DNA repair in HEK293T cells | HEK293T ELG1-luciferase reporter, luminescence, 16 h; DNA damage induced by 5-fluorouridine | Potency, µM (doses to about 46.1 µM), inactives show top-dose activity change, negative = inhibition, hits mostly inhibitors | hit rate 2.3% among 330,000 | AID 504467; note: potency is the fitted concentration of half-maximal effect; nearly all actives have a fitted effect of over 55% in size
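5-Fluorouridine DNA damage + compound/DMSO, 2,000 cells/well, 16 h, 37 °C/5% CO2. ONE-Glo, 30 min RT, luminescence. Readout = decrease in reporter signal.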
VP16 counter = inhibits Gal4-VP16 luciferase reporter, ROR gamma counter-screen. Drosophila S2 Gal4-VP16 UAS-luciferase, luminescence, 20 h. Potency, µM (highest dose often 53.6 µM), for inactives: at the highest dose activity, negative = inhibition, hits mostly inhibitors. hit rate 3.5% among 310,000. AID 2546;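 note: Gal4-VP16 expression switched on by copper sulfate through the metallothionein promoter; potency is the fitted concentration of half-maximal effect; nearly all actives have a fitted effect of over 50% in size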
DT40 TDP1 no CPT = qHTS for Inhibitors of human tyrosyl-DNA phosphodiesterase 1 (TDP1): qHTS in cells in absence of CPT; hit rate 15% among 420,000; DT40 Tdp1-/- hTDP1 cells, no CPT, ATP luminescence, 48 h; Potency, µM (titrated, usually from 46.2 µM), inactives show at the highest dose activity change, negative = growth inhibition, most hits filed as inhibitors; note: potency is the fitted concentration of half-maximal effect; nearly all actives have a fitted effect of over 55% in size
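Chicken DT40 Tdp1-/- cells complemented with human TDP1, screened without camptothecin (DMSO vehicle only), 400 cells/well. Compounds pin-transferred, cells incubated at 37 °C for at least 48 hr. Growth read as ATP-dependent luminescence (CellTiter-Glo, 30 min at RT).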
Numbers without * were called inactive; ? = inconclusive; . = no result given; ! = not active in a repeat; [ ] = dose if it differs, or a comment. Only some compounds are listed: those with a hit (about 21% of all), similar ones and a draw of the others. Unless noted, calls come from the whole dose curve; as a rule, active = well fitted curve in the direction sought with a large enough effect; inconclusive = small, poorly fitted or top-dose-only effect, or another doubt; inactive = no such curve, though single readings can be large; an effect the other way counts as inactive or inconclusive. % is set by controls: 0 for no effect and ±100 for the full control effect.

SMILES	IL-1B inflam inh	TDP1 cell CPT	RORgamma inh	ELG1 repair inh	VP16 counter	DT40 TDP1 no CPT
CCCCOCCCn1c(N)c(C(=O)OCCOC)c2nc3ccccc3nc21	?	?	33%	?	0%	?
COc1ccc(OCC(=O)N2CCN(Cc3cc(=O)n4nc(-c5ccccc5C)sc4n3)CC2)cc1	.	15µM*	.	.	.	10µM*
COc1ccc(-n2nnnc2C(c2ccnc3ccccc23)N2CCC3(CC2)C(=O)NCN3c2ccccc2)cc1 (stereo unspecified)	0	?	.	.	.	23µM*
O=C(Nc1ccc(Br)cc1C(=O)c1ccccc1Cl)c1ccc(Br)cc1	.	5%	.	.	.	-7%
CCOC(=O)C(NC(=O)CC)(Nc1ccc(C(O)(C(=O)OCC)C(F)(F)F)cc1C)C(F)(F)F (stereo unspecified)	-25	-18%	-2%	-26%	-5%	-13%
c1ccc2c(c1)CCCC2	.	.	2%	.	-7%	.
CC1(C)[C@@H](O)C[C@H]2[C@](C)(O)[C@@H]3CC[C@H]4[C@@H](O)[C@@]3(C[C@@H](O)[C@@]21O)C[C@@]4(C)O	.	-2%	.	.	.	6%
C=CCc1ccccc1OCCn1c(C2CC(=O)N(Cc3ccc(F)cc3)C2)nc2ccccc21 (stereo unspecified)	.	16µM*	.	.	.	?
Cc1cccnc1-n1c(-c2ccco2)nc2ccccc2c1=O	21	-28%	3%	10%	4%	?
CNc1ccc2oc(C[C@@H]3OC4(CC[C@@H]3C)O[C@H](C(C)C(=O)c3ccc[nH]3)[C@H](C)C[C@H]4C)nc2c1C(=O)O (stereo partly specified)	.	.	1.8µM*	.	.	.
O=C(O)Cc1cccnc1C(=O)O	.	1%	-7%	.	-7%	-9%
CCCOP(=O)(c1ccc(N(C)C)cc1)C(O)c1ccc(Cl)cc1Cl (stereo unspecified)	-79*	26µM*	-2%	?	4%	26µM*
N#CC(C#N)=Cc1cc(O)c(O)c(O)c1	.	9.4µM*	?	.	6%	15µM*
CC(C)[C@@]1(NC(=O)[C@@H]2C[C@H]3c4cccc5[nH]cc(c45)C[C@@H]3N(C)C2)O[C@]2(O)[C@H]3CCCN3C(=O)CN2C1=O	.	.	2%[16.9 µM]	.	-1%[17 µM]	.
Cc1ccc(C)c(S(=O)(=O)c2nnn3c2nc(N2CCCC2)c2sccc23)c1	.	16µM*	.	.	.	?
CC(=O)OC(C)(C)/C=C/C(=O)[C@](C)(O)[C@H]1[C@H](O)C[C@@]2(C)[C@@H]3CC=C4[C@H](C[C@H](O)C(=O)C4(C)C)[C@]3(C)C(=O)C[C@]12C	-112*	0.046µM*	?	5.2µM*	?	0.0073µM*
COc1cc(=O)n2c(c1C(=O)N(C)Cc1nonc1C)CCN(C(=O)C1C(C)(C)C1(C)C)CC2	.	14%	.	.	.	-11%
COc1ccc2[nH]cc(CCN(C(C)C)C(C)C)c2c1	.	?	.	.	.	-28%[92.5 µM]
COC(=O)[C@@H]1N=C(c2ccc(OC)cc2)O[C@]12C(=O)N(Cc1ccc(OC)cc1)c1ccccc12	0	18µM*	.	.	.	?
CC(=O)c1cn(Cc2ccccc2C#N)c2ccccc12	0	2.1µM*	?	7%	3.2µM*	1µM*
CCCC(C)c1nnc(NC(=O)CCS(=O)(=O)c2ccccc2)s1 (stereo unspecified)	-96*	7.3µM*	-8%	-20%	0%	4.1µM*
O=C(CC1CCCCC1)N1CCC(c2nc(-c3ccc(S(=O)(=O)N4CCCC4)cc3)no2)CC1	-6	21µM*	?	?	?	8.2µM*
Cn1nc(-c2ccc(C(=O)Nc3ccc(OC(F)(F)F)cc3)cc2)c2ccccc2c1=O	.	9.2µM*	.	.	.	16µM*
COc1ccc(NC(=O)CCc2nc(C3=CCN(Cc4cccc(Cl)c4)CC3)no2)c(OC)c1	.	5.8µM*	.	.	.	18µM*
Cc1occc1C(=O)Nc1ccccc1	.	.	35%	.	4%	.
